Compound activity deposited in PubChem by National Center for Advancing Translational Sciences (NCATS).
FMDV antiviral = High Throughput Screening for Foot and Mouth Disease Virus Antivirals. FMDV antiviral cell-based qHTS. Potency, µM (titrated, usually from 57.9 µM), for inactives: at the top dose activity change, negative = inhibition, hits mostly inhibitors. 1.2% of 410,000 active; calls by dose curve; tested in HEK293T cells; also: read-out not given here; potency is read from the fitted curve at half-maximal effect; nearly all actives have a fitted effect of over 45% in size
HCV inhibitor = qHTS Assay for Inhibitors of Hepatitis C Virus (HCV) | Huh7.5.1 HCVcc-Cre infection, luciferase reporter, 44 h | Potency, µM (titrated, usually from 41.8 µM), for the others: top-dose activity change, negative = inhibition, hits mostly inhibitors | 3.4% of 340,000 active | AID 651820, 2012; active = well fitted inhibition curve with a large enough effect; inconclusive = small, poorly fitted or top-dose-only effect, or another doubt; inactive = no such curve, though single readings can be large or run the other way; also: potency is read from the fitted curve at half-maximal effect
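1,000 cells/well; 4 h culture; + compound; + HCVcc-Cre (~0.5 moi); 44 h; luciferase substrate, RT 15 min; read 15 sec.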
Marburg entry inh = qHTS for inhibitors of binding or entry into cells for Marburg Virus | Marburg virus pseudotyped entry inhibition, cell reporter | Potency, µM (top dose mostly 37.8 µM), for the others: at the top dose activity change, negative = inhibition, usual class: inhibitors | 1.8% of 300,000 active | AID 540276, 2011; calls by dose curve; tested in HEK293 cells; also: potency is read from the fitted curve at half-maximal effect
HCMV antiviral = qHTS Assay for inhibitors of the human cytomegalovirus (HCMV); HFF cells, HCMV-luciferase reporter, 72 h; hits give low values; activity change, negative = inhibition, % at 57.5 µM; 4.5% of 410,000 active; AID 1259415, 2018; in the data active = activity change below about -60%; inconclusive = no clear call, values can overlap the other calls; inactive = above about -39%
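Inhibition of viral replication was scored as loss of reporter luminescence in HFFs infected with HCMV-luciferase (MOI 1 PFU/cell) for 72 h; compounds tested at 2 doses, normalized to buffer and Salinomycin controls.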
LASV entry inh = qHTS for Inhibitors of binding or entry into cells for Lassa Virus. 1.2% of 300,000 active. AID 540256, 2011. Lassa virus pseudotype entry inhibition, cell reporter. Potency, µM (top dose mostly 37.9 µM), without a hit: at the top dose activity change, negative = inhibition, most hits filed as inhibitors; calls by dose curve; tested in HEK293 cells; also: potency is read from the fitted curve at half-maximal effect; nearly all actives have a fitted effect of over 50% in size
Active calls of the source: *; ? = inconclusive; . = no result given; [ ] = another dose, or the depositor's remark. Rows were chosen to be rich in hits. Some 7.9% of all compounds tested hit in one or more screens of this group. % is scaled to controls: 0 for no effect and ±100 for the full control effect.

SMILES | FMDV antiviral | HCV inhibitor | Marburg entry inh | HCMV antiviral | LASV entry inh
O=C(Nc1cc(F)ccc1F)N1CC(=O)N2[C@@H](CO)[C@H](c3ccc(Br)cc3)[C@@H]2C1 | . | . | . | 3.7 | .
COc1ccc(C(=O)Nc2nc(-c3nnn(-c4ccc(F)cc4F)c3C)ns2)cc1 | ? | . | . | -103.8* | ?
CCOc1ccc(CC(=O)Nc2nnc3n2CCS3)cc1 | 16.5% | . | . | -60.7* | -9.3%[46.1 µM]
COC(=O)C(O)(c1ccccc1)C(Nc1ccc(OC)cc1)c1ccc(Br)cc1 (stereo not given) | . | . | . | -4.8 | .
COc1ccc(-c2nnc(SCc3nnc(-c4ccc(Cl)cc4)o3)n2-c2ccccc2)cc1 | -14.4% | ? | -22.2% | -20.2 | 16.6%
NC(CSC(c1ccccc1)(c1ccccc1)c1ccccc1)C(=O)O (stereo not given) | -10.2% | -22.5% | -28.4% | 31.4 | -24.9%[46.1 µM]
O=C(NCc1cccs1)c1ccc2ccccc2n1 | 28.6% | -6.9% | 4.8% | -10.4 | 6.51µM*
O=C(OCc1cc(=O)n2nc(C3CC3)sc2n1)c1ccc(NC(=O)c2ccccc2Cl)cc1 | 20µM* | . | . | -16.5 | ?
O=C(NCCc1ccccc1)c1cc(Sc2ccc(F)cc2F)nc2ccccc12 | -16.7% | . | . | 0.7 | -17.9%[46.1 µM]
CCN1CCN(c2ccc(S(=O)(=O)N3CCCCC3)cc2NC(=O)/C=C/c2ccc([N+](=O)[O-])cc2)CC1 | ? | ? | ? | -18.8 | -15.3%
Cc1cccc(-n2c(C)cc(C(=O)C(=O)Nc3ccccc3F)c2C)c1C | 0.0% | . | 5.0%[46.1 µM] | -66.6* | 11.8%[46.1 µM]
Cc1ccsc1C(=O)OCC(=O)N(C)C1CCCCC1 | -11.8% | 1.6% | . | 165.0 | .
C/C(=N\NC(=O)c1cc(Br)ccc1O)c1ccccn1 | -28.8% | 4.0% | 8.7%[46.1 µM] | 39.1 | 1.9%[46.1 µM]
C[C@H]1CC[C@H]2C(=O)N(Cc3ccccc3)C[C@@H](O)CN2[C@H]1c1ccc(Br)cc1 | . | . | -33.0%[14.2 µM] | . | .
CCOc1cc2c(cc1OCC)CN(C(=O)c1cccc(S(=O)(=O)N3CCCC3)c1)CC2 | -22.4% | 8.91µM* | . | -23.2 | .
COc1ccc(NC(=O)N2CC[C@@]3(CCCN(C(=O)c4cc(C(F)(F)F)cc(C(F)(F)F)c4)C3)C2)cc1 | -7.7% | . | . | . | .
CC[C@]1(O)C[C@@H]2CN(CCc3c([nH]c4ccccc34)[C@](C(=O)OC)(c3cc4c(cc3OC)N(C=O)[C@H]3[C@@](O)(C(=O)OC)[C@H](C(=O)OC)[C@@]5(CC)C=CCN6CC[C@]43[C@H]65)C2)C1 | 3.8% | . | . | . | .
C=CCNc1nc(-c2ccccc2)c(C(=O)OCC)cc1C#N | ? | ? | ? | 20.8 | ?
Cc1ccc(NC(=O)Nc2cccc([N+](=O)[O-])c2)cc1F | -1.7% | 11.2µM* | ? | -100.2* | ?
COc1cc2c(cc1O)C(CSC)Cc1cc3c(cc1N(C)CC2)OCO3 (stereo not given) | -21.3% | . | . | -25.9 | .
CCCCN(CC)C(=O)C1CCCN(c2ncnc3c2nc2n3CCCCC2)C1 (stereo not given) | -29.7% | . | . | -4.6 | -24.0%[46.1 µM]
COc1ccccc1N1CCN(C(=O)c2ccc3c(=O)n4c(nc3c2)CCCCC4)CC1 | -21.5% | 12.1% | . | 16.2 | .
Cc1ccc(-c2csc(N3CCC(NS(=O)(=O)c4ccc5c(c4)OCCO5)CC3)n2)cc1 | ? | 10µM* | ? | -85.3* | ?
COc1c(C)cc(Br)cc1C(=O)Nc1ccc(Cc2ccncc2)cc1 | ? | ? | ? | -72.0* | -27.7%[46.1 µM]
O=C(NCCN1CCN(c2ccc([N+](=O)[O-])cc2)CC1)NCc1ccccc1 | -20.6% | -13.9% | . | -93.9* | .
SMILES | FMDV antiviral | HCV inhibitor | Marburg entry inh | HCMV antiviral | LASV entry inh
COc1cccc(CNC(=O)Cn2c(=O)c3cccn3c3ccccc32)c1 | -11.2% | -0.6% | . | -65.7* | .
COCCN(CC(=O)NC1CCCCC1)C(=O)/C=C/C(=O)c1ccc(OC)cc1O | 3.16µM* | ? | 11.2µM* | -112.5* | 12.6µM*
CN(c1ccccc1)S(=O)(=O)c1cccc(NC(=O)C2=NN(c3ccccc3)C(=O)CC2)c1 | ? | 15.8µM* | . | -16.8 | .
COc1ccc(NC(=S)N2CCN(C/C=C/c3ccccc3)CC2)cc1 | 15.4% | ? | ? | -64.6* | -6.0%[46.1 µM]
COc1ccc(NC(=O)c2cccc(S(=O)(=O)N(C)c3ccccc3)c2)cn1 | 35.5µM* | ? | -29.7% | -74.7* | ?
Cc1ccc(-c2nc3ccccc3[nH]2)s1 | 14.5% | ? | 12.6µM* | 99.0 | ?
CC(C)C[C@H]1CN([C@@H](CC(C)C)CN2CCCC2CN2C(=S)NC[C@@H]2Cc2ccc(O)cc2)C(=S)N1CC1CCCCCC1 (stereo not given in full) | ? | 4.9% | . | -69.7* | .
O=C(O)c1ccc(CN2C(=O)c3cccc4c([N+](=O)[O-])ccc(c34)C2=O)cc1 | ? | ? | ? | . | -28.6%[46.1 µM]
Cc1ccc(NC(=S)Nc2ccc(OC(F)F)c(Cl)c2)cc1Cl | -16.9% | ? | ? | -88.7* | -28.8%
Cc1nn(C)c2ncc(C(N)=O)c(Oc3ccc(Cl)cc3)c12 | 0.0% | -4.3% | -0.4% | ? | ?
CCC1CCc2sc(C(=O)NCC(c3ccc(OC)cc3)N3CCCC3)cc2C1 (stereo not given) | -3.4% | 10µM* | ? | -35.2 | ?
CCOc1ccc(NC(=S)NC(=O)/C=C/c2ccc(OC)c(OC)c2)c([N+](=O)[O-])c1 | -17.8% | -26.0% | 14.6µM* | ? | ?
CCOC(=O)c1cccn1C1C(=O)N(Cc2ccc(OC)cc2)c2ccccc21 (stereo not given) | . | . | . | -26.8 | .
COc1ccc(C(=O)Nc2ccc(NC(C)=O)cc2)cc1S(=O)(=O)N1CCCCC1C (stereo not given) | -3.8% | ? | . | . | .
Cc1ccc(CNC(=O)c2sc3nc(-c4ccc(F)cc4)ccc3c2N)cc1 | -3.9% | . | 18.1%[46.1 µM] | -13.7 | 8.1%[46.1 µM]
CCCc1cc(NCCCn2ccnc2)n2nc(C)c(-c3ccccc3)c2n1 | 0.0% | -35.9% | ? | ? | -0.9%
COc1ccccc1C(=O)Nc1ccc(C(=O)OCc2cc(=O)n3nc(C4CC4)sc3n2)cc1 | -20.7% | . | . | -18.7 | 8.3%[46.1 µM]
Cc1ccc(C(=O)O)cc1N1C(=O)c2cccc3c([N+](=O)[O-])ccc(c23)C1=O | ? | ? | . | -99.8* | .
COc1ccc(S(=O)(=O)N2CCC(O)(c3ccc(Cl)cc3)CC2)cc1 | ? | -23.2% | ? | -16.8 | -3.4%
CCCCCCOc1ccc(C2C(=O)N(C3CCCCC3)CC(=O)N2CCC)cc1 (stereo not given) | ? | . | . | 101.6 | 0.3%[46.1 µM]
Cc1ccc(-n2nc(C)c(C(=O)NCCCN3CCN(c4ccc(F)cc4)CC3)c2-n2cccc2)cc1 | -21.7% | . | . | -70.1* | ?
COc1cc(OC)cc(C(=O)NCC(=O)OCC(=O)N2c3ccccc3NC(=O)C2(C)C)c1 | 1.4% | 19.5% | 5.5%[46.1 µM] | -98.4* | .
CCOc1ccccc1Nc1nc(-c2cccnc2)cs1 | -15.3% | 10µM* | -4.6% | 17.2 | 8.9%
CS(=O)(=O)Nc1ccc(-c2cnc3cccnn23)cc1 | 1.0% | . | . | -63.9* | .
CC1CCC(=O)N(CCSc2ccccc2)CC1 (stereo not given) | 21.7% | -21.8% | . | 121.0 | .
O=C(COC(=O)c1ccc2c(c1[N+](=O)[O-])C(=O)c1ccccc1C2=O)NC1CC1 | ? | ? | ? | 39.1 | ?
